Sampled rows, rich in hits. Any-hit rate of the full collection: about 19%.
IL1B secr inh: inhibitors of inflammasome signaling (IL-1 beta secretion); hit rate 4.7% among 360,000; AID 743279; THP-1 LPS/ATP IL-1B secretion, AlphaLISA, 16 h; hits give low values; activity change, % at 57.5 µM; in the data active = activity change below about -50%; inconclusive = mostly about -30% to -49%
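THP-1 cells pretreated 1 hr with compounds (up to 57.5 uM final), then stimulated with LPS (250 ng/mL final) plus ATP (1.25 mM final); secreted IL-1B measured by AlphaLISA after 16 hr, decreased signal indicating inhibition.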
HT1080 IDH1KD tx: toxicity to HT-1080 IDH1 knockdown cells (counter line). HT-1080 IDH1 knockdown viability, ATP luminescence, 48 h. hit rate 2% among 360,000. Potency, µM (top dose mostly 46.1 µM), hits mostly cytotoxic. AID 686971
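% activity derives from luminescence (CellTiter-Glo), normalised to DMSO and no-cell wells. HT-1080-IDH1KD cells, 750/well, had 48 h compound exposure at 37 °C.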
HT1080-NT tox: kills 2HG-producing HT-1080-NT fibrosarcoma cells; HT-1080-NT fibrosarcoma viability, CellTiter-Glo ATP luminescence, 48 h; AID 686970; hit rate 1.6% among 360,000; Potency, µM (titrated, usually from 46.1 µM), hits mostly cytotoxic;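 note: NT is the 2HG producing partner of a matched IDH1 knockdown line; nearly all actives have a fitted effect of over 55% in size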
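A 48-hour cytotoxicity screen used HT-1080-NT cells plated 2 hours before compound delivery. ATP-based CellTiter-Glo luminescence measured viability, normalized to DMSO and no-cell controls.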
TDP1 cell CPT: growth inhibition of DT40 Tdp1-/-;hTDP1 cells with camptothecin (screen for TDP1 inhibitors); chicken DT40 Tdp1-/-;hTDP1 cells + 20 nM CPT, ATP luminescence, 48 h; Potency, µM (series often up to 46.2 µM), most hits filed as inhibitors; hit rate 12% among 420,000; note: nearly all actives have a fitted effect of over 55% in size
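Chicken DT40 Tdp1-/- cells stably complemented with human TDP1 were seeded at 400 cells/well in medium containing 20 nM camptothecin, exposed to pin-transferred compounds, and grown at 37 °C for at least 48 hr. Viability was read as ATP luminescence.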
TDP1 cell noCPT: qHTS for Inhibitors of human tyrosyl-DNA phosphodiesterase 1 (TDP1): qHTS in cells in absence of CPT. DT40 Tdp1-/- hTDP1 cells, no CPT, ATP luminescence, 48 h. Potency, µM (titrated, usually from 46.2 µM), actives largely listed as inhibitors. hit rate 15% among 420,000. AID 686978, 2013; note: nearly all actives have a fitted effect of over 55% in size
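Chicken DT40 Tdp1-/- cells complemented with human TDP1, screened without camptothecin (DMSO vehicle only), 400 cells/well. Compounds pin-transferred, cells incubated at 37 °C for at least 48 hr. Growth read as ATP-dependent luminescence (CellTiter-Glo, 30 min at RT).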
ELG1 repair inh: ELG1-dependent DNA repair inhibition; HEK293T ELG1-luciferase reporter, luminescence, 16 h; DNA damage induced by 5-fluorouridine; Potency, µM (doses to about 46.1 µM), actives largely listed as inhibitors; hit rate 2.3% among 330,000; AID 504467; note: nearly all actives have a fitted effect of over 55% in size
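Step one: seed 2,000 cells per well. Step two: pin-transfer compound or DMSO alongside 5-fluorouridine. Step three: incubate 16 hr, 37 °C, 5% CO2. Step four: add ONE-Glo, wait 30 min, read luminescence.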
A number is an active result; 0 = inactive; ? = inconclusive; - = no result given; ! = not active in a repeat; [ ] = dose if it differs, or a comment. Unless noted, calls come from the whole dose curve; as a rule, active = well fitted curve in the direction sought with a large enough effect; inconclusive = small, poorly fitted or top-dose-only effect, or another doubt; inactive = no such curve, though single readings can be large; an effect the other way counts as inactive or inconclusive.

SMILES	IL1B secr inh	HT1080 IDH1KD tx	HT1080-NT tox	TDP1 cell CPT	TDP1 cell noCPT	ELG1 repair inh
COc1cc2c(Nc3ccc(Br)cc3F)ncnc2cc1OCC1CCN(C)CC1	-	-	-	4.73µM	4.73µM	-
O=C(COC(=O)c1ccccn1)NCCc1ccc(Cl)cc1	0	0	0	0	0	0
CCOc1ccccc1NC(=O)Cn1c(=O)n(-c2ccc(C)c(C)c2)c(=O)c2c(C)c(C(=O)N(C)C)sc21	-	-	-	0	0	-
COc1ccc(NC(=O)CC(C)n2nc(C)cc2C)cc1Cl (stereo not drawn)	-	-	-	0	?	-
CC(=O)c1cc2c(cc1NC(=O)c1ccc(C)cc1)OCCO2	0	0	0	0	?	0
CC(=O)O[C@]1(C(C)=O)CC[C@H]2[C@@H]3C[C@H](C)C4=CC(=O)CC[C@]4(C)[C@H]3CC[C@@]21C	?	?	?	18µM	16µM!	0
CCCN(Cc1cc2cc(C)ccc2[nH]c1=O)C(=O)c1cccc(Cl)c1	-	-	-	?	23µM	-
COc1ccc(-c2nc3cnc(OC)nc3n(-c3ccccc3)c2=O)cc1	-	-	-	0	0	-
O=C(NCCSc1c(-c2ccc(Br)cc2)[nH]c2ccccc12)c1ccc(S(=O)(=O)N2CCOCC2)cc1	-	-	-	3.7µM	4.1µM	-
O=C(O)CNC(=O)C1CCCN1C(=O)CNC(=O)OCc1ccccc1 (stereo not drawn)	0	0	0	0	0	0
COc1ccc(CN2CCC3CC2c2cc(-c4cccc(C)c4)ccc23)cc1 (stereo not drawn)	0	0	0	20.6µM	14.6µM	-
Cc1ccc(-c2nc3c(c(SCC(=O)N4CCOCC4)n2)Cc2c(CO)cnc(C)c2O3)cc1	0	0	0	23µM	10µM	?
COc1ccccc1NC(=O)Nc1nc(CC(=O)Nc2ccc(N(C)C)cc2)cs1	?	0	0	?	?	0
COc1ccc(COC(=O)c2cc([N+](=O)[O-])ccc2N2CCOCC2)cc1F	0	0.0052µM	0.0058µM	0.0231µM	0.0116µM	?
Cc1cc(=O)n2c3c(c4c(cc13)c(CN(C)C)cc(=O)n4C)OC2	0	?	0	8.2µM	6.5µM	-
C#CCOc1ccc(CNC[C@H]2O[C@@H](n3ccc(=O)[nH]c3=O)[C@H](O)[C@@H]2O)cc1	0	0	0	0	0	-
CCC(=O)Nc1cc(C(=O)OC(C(=O)c2ccc(C)c(C)c2)c2ccccc2)ccc1C (stereo not drawn)	-59	0	0	18µM	?	0
O=c1c(-c2ccc(Cl)cc2)nc2cnc(N3CCNCC3)nc2n1Cc1ccc(F)cc1	-	-	-	6.5µM	9.2µM	-
Cc1ccc(C(=O)NCC(c2ccc3c(c2)OCO3)N2CCN(C)CC2)cc1C (stereo not drawn)	-	-	-	0	0	-
CC1=C(C(=O)N(C(C)C)C(C)C)CC(CC(=O)NCC2CCCCC2)C(=O)N1Cc1ccc(F)cc1 (stereo not drawn)	?	0	0	16.4µM	18.4µM	-
CC(C)(Oc1ccc(Cl)cc1)C(=O)OCc1nc2ccsc2c(=O)[nH]1	0	0	0	0	0	0
COCCN(C(=O)COC(=O)Cc1ccc(Cl)cc1Cl)c1c(N)n(Cc2ccccc2)c(=O)[nH]c1=O	0	0	0	0	0	?
CCN1/C(=C2/SC(=S)N(C)C2=O)C=Cc2cc(C)ccc21	0	0	0	0	0	-
Cc1c(C(=O)NCc2cccc(F)c2)sc2ncnc(NCC3CCCO3)c12 (stereo not drawn)	-	-	-	0[9.04 µM]	?	-
Cc1ccc(C)c(NC(=S)N2CCCCCC2)c1	0	0	0	20.6µM	16.4µM	0
SMILES	IL1B secr inh	HT1080 IDH1KD tx	HT1080-NT tox	TDP1 cell CPT	TDP1 cell noCPT	ELG1 repair inh
COc1ccc(CNC(=O)c2oc3c(c2C)-c2nn(Cc4ccccc4Cl)cc2CC3)cc1	-	-	-	?	23µM	-
O=C(Nc1cccc2ncccc12)c1ccc(-c2ccc(Br)cc2)o1	0	?	?	18µM	23µM	?
Cc1cccc(C)c1NC(=O)Cn1nnc(-c2ccc(CN3CCC(C)CC3)cc2)n1	0	0	0	0	0	0
O=C(c1cnccn1)N1CCC2(CCCN(Cc3nccs3)C2)CC1	-	-	-	0	0	-
Cn1c(/C=N/NC(=O)c2ccccc2Br)nc2ccccc21	0	?	?	?	18µM	0
NC(=O)CCC(NC(=O)c1ccc(Cl)cc1)C(=O)O (stereo not drawn)	0	0	0	0	0	0
CCN(C(=O)c1ccc(S(=O)(=O)N2CCOCC2)cc1)C1CCS(=O)(=O)C1 (stereo not drawn)	0	0	0	0	0	0
O=C(CSc1nc(-c2ccccc2)nc2c1Cc1ccccc1O2)N1CCCCC1	-	-	-	10µM	12µM	-
Nc1ccc(Cn2ccc3c4c(N)nc(N)nc4ccc32)cc1	-99	0.033µM	0.52µM	?	0.13µM	-
Cc1cccc(C(=O)N[C@H](C(=O)Nc2ccc3c(c2)OCO3)C(C)C)c1	0	0	0	0	0	0
COc1ccc(CNC(=O)c2cccc(S(=O)(=O)N3CCCCC3)c2)cc1OC	0	0	0	13µM	?	?
CCC(C)NC(=O)c1cc(S(=O)(=O)N2CCCCC2)c[nH]1 (stereo not drawn)	0	0	0	0	0	0
Cc1cccnc1NC(=O)C1CC(=O)N(c2ccc3c(c2)OCCO3)C1 (stereo not drawn)	0	0	0	0	0	0
Cc1ccc(Sc2cc(NCCCO)c([N+](=O)[O-])c3nonc23)cc1	0	0	0	2.3µM	2.9µM	0
CCOc1ccc(N2CCCn3c2nc2c3c(=O)n(CCc3ccccc3)c(=O)n2C)cc1	-	-	-	-	-	0
Cc1ccc(Cn2cc(CN3CC(N4CCN(CCO)CC4)CS3(=O)=O)nn2)cc1 (stereo not drawn)	0	0	0	0	0	-
CCn1cc(C(=O)Nc2ccc(OC)c(S(=O)(=O)N3CCCCC3)c2)c(=O)c2ccc(C)nc21	0	0	0	?	23µM	0
O=C(NCCC(=O)N1CCN(c2ccccn2)CC1)c1ccc(Cl)cc1	0	0	0	0	?	0
CC1CN(C(=O)COC(=O)CSc2ccc([N+](=O)[O-])cc2)CC(C)O1 (stereo not drawn)	0	0	0	0	0	0
COc1ccccc1/C=N/NC(=O)c1cc2c(ccc3ccccc32)o1	0	0	0	16µM	?	0
CN(C)CCCNC(=O)C[C@H]1C[C@H](C(=O)N2CCOCC2)[C@@]2(CCC3CCCC3)c3[nH]c4cc(CCC(=O)N(C)C)ccc4c3CCN2C1=O	0	0	0	0	0	0
Cc1c(OCC(=O)NC2CCN(Cc3ccccc3)CC2)ccc2c3c(c(=O)oc12)CCC3	0	0	0	16.4µM	?	0
